About 83,000 compounds went through this panel and 20% of them were active in at least one assay; those are over-represented in the sample as a whole.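 Activity criterion: percent growth below 10, measured after cells in 96-well plates were exposed to a single compound concentration for 48 hours.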 Unmarked numbers belong to inactive results. Active and inactive are the calls of the source.

Test systems include T-47D breast; BT-549 breast; MDA-MB-435 melanoma; SW-620 colon; MCF7 breast; HCT-116 colon; HCC-2998 colon; KM12 colon.
Assay in all cases: NCI-60 one-dose screen, 48 h (100 = growth as untreated, 0 = no growth, -100 = all killed)
Holding throughout (conditions): 10 µM unless noted

For `O=[N+]([O-])CC(c1ccccc1)c1c[nH]c2ccccc12` (stereo not given), the growth in the experiment with T-47D breast is 45.1%; with BT-549 breast it was 56.6%; in the experiment on MDA-MB-435 melanoma, -14.6% (active); with SW-620 colon it was 27.9%; in the experiment with MCF7 breast it was 29.9%; in the experiment on HCT-116 colon it was 32.7%. The growth in the experiment with HCC-2998 colon was 77.2%; in the experiment on KM12 colon it was 43.6%.

For `CCCCCCNC(=O)Oc1ccc(/C(=C(\C)c2ccccc2)c2ccc(OCCN3CCCCC3)cc2)cc1`, the growth was 30.1% in the experiment with T-47D breast; 64.2% with BT-549 breast; 68.2% in the experiment on MDA-MB-435 melanoma; 34.1% in the experiment with SW-620 colon; 12.7% in the experiment with MCF7 breast; 33.9% in the experiment with HCT-116 colon. The growth was 76.6% in the experiment with HCC-2998 colon and 49.2% with KM12 colon.

On to `CCN(CC)CCn1c(=O)c2cc(OC)c(OC)cc2c2ccc3cc4c(cc3c21)OCO4`, for which the growth with T-47D breast is 39.1%; in the experiment with BT-549 breast, 26.2%; in the experiment on MDA-MB-435 melanoma, 50.4%; with SW-620 colon, 26%; in the experiment with MCF7 breast it was 16.1%; with HCT-116 colon, 8.5% (active). The growth in the experiment on HCC-2998 colon is 74.9%; in the experiment with KM12 colon, 41.9%.

For the compound `CC(=O)[C@H]1CCC/C=C/[C@@H]2C[C@H](O)C[C@H]2[C@H](O)/C=C/C(=O)O1`, the growth is -12.2% (active) with T-47D breast; 9.71% (active) in the experiment on BT-549 breast; 8.17% (active) with MDA-MB-435 melanoma; -33.5% (active) in the experiment with SW-620 colon; 3.81% (active) in the experiment with MCF7 breast; -45.1% (active) in the experiment with HCT-116 colon. Moreover, the growth was -23.3% (active) in the experiment on HCC-2998 colon and -26.9% (active) in the experiment on KM12 colon.

For `CC(C)c1ccc(Nc2ccc3c(OCCCN4CCN(C)CC4)cccc3n2)cc1`, the growth in the experiment on T-47D breast was 68.9%; with BT-549 breast, 79.6%; in the experiment with MDA-MB-435 melanoma, 22.6%; in the experiment with SW-620 colon it was 4.69% (active); in the experiment on MCF7 breast, 18.2%; in the experiment on HCT-116 colon, 18.6%. The growth was 64.7% in the experiment on HCC-2998 colon and 39.3% with KM12 colon.

Consider `Cc1ccccc1NS(=O)(=O)c1cccc(C(=O)Nc2ccc(Br)cc2)c1`, for which the growth with T-47D breast was 25.8% [25 µM]; in the experiment with BT-549 breast it was 31.2% [25 µM]; with MDA-MB-435 melanoma it was 28.3% [25 µM]; with SW-620 colon, 58.8% [25 µM]; with MCF7 breast it was 30% [25 µM]; in the experiment with HCT-116 colon it was 30.5% [25 µM]. For the same compound, the growth in the experiment on HCC-2998 colon was 67.3% [25 µM]; with KM12 colon, 37.1% [25 µM].

Take `COc1cc2nc(-c3ccc(C(F)(F)F)cc3)cc(OCCN3CCCCC3)c2cc1OC`: the growth in the experiment with T-47D breast was 85.1%; in the experiment on BT-549 breast, 40.4%; in the experiment on MDA-MB-435 melanoma it was 90.5%; with SW-620 colon, 98.8%; with MCF7 breast, 79.5%; with HCT-116 colon it was 45.8%. The growth is 76.7% in the experiment with HCC-2998 colon and 80.3% in the experiment on KM12 colon.

Take `O=S(=O)(NCCNc1nccc(-c2c(-c3cccc(O)c3)nc3occn23)n1)c1ccccc1`: the growth was 74% in the experiment with T-47D breast; 96% with BT-549 breast; 28.5% with MDA-MB-435 melanoma; 103% with SW-620 colon; 49.4% in the experiment on MCF7 breast; 53.8% with HCT-116 colon. The growth in the experiment with HCC-2998 colon was 113%; with KM12 colon, 83.3%.

For the compound `O=C(CCN1CCCC1)Nc1ccc2c(Nc3ccc(F)cc3)c3ccccc3nc2c1`, the growth is 7.84% (active) with T-47D breast; 51.2% in the experiment on BT-549 breast; -94.9% (active) with MDA-MB-435 melanoma; -25% (active) with SW-620 colon; -19.9% (active) in the experiment on MCF7 breast; -54.2% (active) with HCT-116 colon. The growth is -80.3% (active) in the experiment with HCC-2998 colon and 0.928% (active) in the experiment on KM12 colon.

Take `CCCN1[C@@H]2CC[C@H]1/C(=C\c1ccc(OC)c(OC)c1)C(=O)/C2=C/c1ccc(OC)c(OC)c1`: the growth in the experiment with T-47D breast was 25.1%; in the experiment on BT-549 breast, 51.8%; in the experiment with MDA-MB-435 melanoma it was 39.6%; in the experiment on SW-620 colon, 43%; with MCF7 breast it was 30.2%; with HCT-116 colon, 22.1%. The growth in the experiment with HCC-2998 colon is 86.7%; in the experiment with KM12 colon, 54.6%.

`O=[N+]([O-])c1ccc(N=Nc2cc(S(=O)(=O)O)c3cccc(S(=O)(=O)O)c3c2O)cc1`: the growth in the experiment with T-47D breast was 108%; in the experiment with BT-549 breast, 105%; in the experiment with MDA-MB-435 melanoma, 86%; with SW-620 colon it was 112%; in the experiment with MCF7 breast, 97.7%; with HCT-116 colon, 97.7%. In addition, the figures for the growth in the experiment on HCC-2998 colon and with KM12 colon were 112% and 118%, respectively.

Turning to `O=C(/C(=C\c1ccc([N+](=O)[O-])cc1)S(=O)Cc1ccc(Cl)cc1)c1ccc(Cl)cc1` (stereo not given), the growth in the experiment with T-47D breast is 51.6%; in the experiment with BT-549 breast, 94.6%; in the experiment with MDA-MB-435 melanoma, 82.6%; in the experiment with SW-620 colon, 28%; in the experiment on MCF7 breast, 49%; with HCT-116 colon it was 4.9% (active). In addition, the growth is 80.4% in the experiment on HCC-2998 colon and 73.8% in the experiment with KM12 colon.

Regarding `C=C(C)[C@@H]1CC[C@]2(C(=O)N3CCN(C)CC3)CC[C@]3(C)[C@H](CC[C@@H]4[C@@]5(C)C/C(=C/c6ccncc6)C(=O)C(C)(C)[C@@H]5CC[C@]43C)[C@@H]12`, the growth in the experiment with T-47D breast is 48.3%; with BT-549 breast, 66.3%; in the experiment on MDA-MB-435 melanoma, 56.4%; with SW-620 colon, 39.6%; in the experiment with MCF7 breast it was 19%; in the experiment on HCT-116 colon, 17.6%. For the same compound, the values for the growth in the experiment with HCC-2998 colon and with KM12 colon were 62.5% and 51.3%, respectively.

As to `O=C(C1CCC1)N1N=C(c2ccc(-n3ccc(C(F)(F)F)n3)cc2)CC1c1ccc[nH]1` (stereo not given), the growth in the experiment on T-47D breast was 78%; in the experiment with BT-549 breast it was 119%; in the experiment on MDA-MB-435 melanoma, 99.7%; with SW-620 colon, 103%; in the experiment with MCF7 breast it was 91.9%; with HCT-116 colon, 94.4%. Besides, the figures for the growth in the experiment on HCC-2998 colon and with KM12 colon were 113% and 89.7%, respectively.

On to `Cc1cc2c(C(=O)NCC#N)cccc2n1-c1nc2c(c(NCc3ccccc3)n1)CCCC2`, for which the growth in the experiment on T-47D breast is -16.6% (active); in the experiment on BT-549 breast, -34.8% (active); with MDA-MB-435 melanoma, -59.8% (active); in the experiment with SW-620 colon, 2.79% (active); in the experiment with MCF7 breast it was 1.12% (active); in the experiment with HCT-116 colon it was -14.4% (active). Moreover, the growth in the experiment with HCC-2998 colon was -87.6% (active); in the experiment with KM12 colon, -38.7% (active).
